# Most compounds without a hit are left out; they make up all but 4% or so of the library.
# FAS TE block: FAS thioesterase domain inhibitors, primary screen, biochemical, fluorescence intensity, uHTS; Fatty acid synthase (Homo sapiens), P49327; recombinant FAS-TE, OMFH fluorogenic substrate, fluorescence endpoint; inhibition, % at 15 µM; actives 0.67% (n = 360,000);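 active = compounds whose normalised, plate-corrected inhibition of enzyme fluorescence in the single-dose primary screen is 50% or more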
# ADAM10 inh: human ADAM10 inhibitors, primary screen, biochemical, QFRET, HTS | inhibition, % at 7 µM | AID 720582, 2013 | Disintegrin and metalloproteinase domain-containing protein 10 (Homo sapiens), O14672 | actives 0.62% (n = 370,000) | recombinant ADAM10, EDANS/DABCYL FRET peptide cleavage, 3 h;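 active = inhibition above a per-campaign cutoff equal to the mean of compounds falling between control-based bounds plus 3 SD, cut at about 20% in these data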
# aDG glyco act: activators of alpha-DG glycosylation, primary screen, uHTS, Pro5-aDG cells, AlphaScreen; activation, % at 10 µM; AID 624168, 2012; alpha-DG glycosylation AlphaScreen (IIH6); 0% Pro5, 100% B10-LARGE cell signal; actives 0.22% (n = 360,000);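 active = activation of at least 8% versus controls, or a plate z-score of at least 8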;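 note: Pro5 are CHO cells carrying HIG-tagged alpha-DG that lacks glycosylation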
# ADAM17 inh: ADAM17 inhibitors, primary screen, biochemical, QFRET; actives 0.83% (n = 370,000); recombinant ADAM17, EDANS/DABCYL FRET peptide cleavage; Disintegrin and metalloproteinase domain-containing protein 17 (Homo sapiens), P78536; AID 720648, 2013; inhibition, % at 6.95 µM;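 active = inhibition above the mean of compounds lying between control limits plus 3 SD, set per campaign, cut at about 8.5% in these data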
# Target sequence (P78536 215-824 limits assumed): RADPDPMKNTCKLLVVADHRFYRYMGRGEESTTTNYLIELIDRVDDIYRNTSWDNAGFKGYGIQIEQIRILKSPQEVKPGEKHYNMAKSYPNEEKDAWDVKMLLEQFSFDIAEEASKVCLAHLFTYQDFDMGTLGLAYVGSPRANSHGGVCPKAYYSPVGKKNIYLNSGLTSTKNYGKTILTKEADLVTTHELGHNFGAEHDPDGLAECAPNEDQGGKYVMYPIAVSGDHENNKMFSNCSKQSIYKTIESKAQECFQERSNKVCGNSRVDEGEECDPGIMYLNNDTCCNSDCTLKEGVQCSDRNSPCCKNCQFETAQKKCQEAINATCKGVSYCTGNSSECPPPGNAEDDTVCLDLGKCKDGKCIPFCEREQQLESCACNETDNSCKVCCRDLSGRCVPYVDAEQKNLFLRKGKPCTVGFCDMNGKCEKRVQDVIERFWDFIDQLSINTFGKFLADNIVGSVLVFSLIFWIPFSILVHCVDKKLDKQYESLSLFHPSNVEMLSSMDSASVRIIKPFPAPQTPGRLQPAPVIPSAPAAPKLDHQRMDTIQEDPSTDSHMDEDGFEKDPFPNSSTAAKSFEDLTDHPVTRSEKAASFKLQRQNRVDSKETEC
# GRIN3A LBD mod: binders of NR3A ligand-binding domain, primary screen, biophysical, differential scanning fluorimetry, uHTS. actives 2.5% (n = 340,000). Tm shift relative to glycine control, % at 25 µM. NR3A LBD differential scanning fluorimetry, Tm shift; 0% = protein alone, 100% = glycine-bound protein;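 active = melting temperature shift of at least 10% of the positive control shift, at one fixed dose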
# ADAM10 ctr: ADAM10 inhibitors, counter-screen for ADAM17 exosite inhibitor project, biochemical, FRET, human ADAM10 | AID 743256, 2014 | recombinant ADAM10, EDANS/DABCYL FRET peptide cleavage, 3 h | actives 47% (n = 2,900) | shares compounds with ADAM17 inh | inhibition, % at 6.95 µM;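 active = mean inhibition over the triplicate runs exceeds the activity threshold set in the earlier primary screen, cut at about 20% in these data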
# ADAM17 confirm: ADAM17 inhibitors, hit retest, confirmation, biochemical, QFRET peptide cleavage; shares compounds with ADAM17 inh; recombinant ADAM17, EDANS/DABCYL QFRET peptide cleavage; inhibition, % at 6.95 µM; actives 65% (n = 2,900); AID 743257, 2014;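 active = mean inhibition across replicates above the hit cutoff set in the primary screen, cut at about 8.5% in these data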
# Hits are given with their value; . = inactive; / = not tested or not shown.
SMILES,FAS TE block,ADAM10 inh,aDG glyco act,ADAM17 inh,GRIN3A LBD mod,ADAM10 ctr,ADAM17 confirm
O=S(=O)(NCCC(c1ccc(F)cc1)c1ccco1)c1ccccc1 (stereo not given),.,.,.,13,.,.,11
Cc1cccc(NC(=S)NC2CCCC2)c1C,.,.,.,.,.,/,/
CSCCC(NC(=O)c1cccc(S(=O)(=O)N2CCOCC2)c1)c1nc2ccccc2[nH]1 (stereo not given),.,.,.,10,.,.,.
CC(=O)Nc1cccc(NC(=O)CSc2ccc(C(F)(F)F)cc2[N+](=O)[O-])c1,.,.,.,.,.,/,/
COc1ccc(NS(=O)(=O)c2ccc3c(c2)OCCO3)cc1OC,.,.,.,.,.,/,/
Cc1nc2c(OCc3cc(Cl)cc(Cl)c3)cccn2c1N(C)C(=O)CCC1CCCC1,.,.,.,11,/,.,10
COc1ccc(-c2csc(-c3cccnc3)n2)cc1C,.,.,.,.,.,/,/
CCN(CC)S(=O)(=O)c1cc(NC(=O)C(C)N2CCc3ccccc32)ccc1C (stereo not given),.,.,.,10,.,.,.
Cc1cc(C)n(CCNC(=O)c2cc(COc3ccc4ncccc4c3)on2)n1,.,.,.,.,.,/,/
C#CCn1c(S(=O)(=O)Cc2ccc(F)cc2)nc(-c2ccccc2)c1-c1ccccc1,.,.,.,8.7,.,22,16
O=C(O)c1cc(O)c2c(c1)[C@H]([C@H]1c3cc(C(=O)O)cc(O)c3C(=O)c3c(O[C@@H]4O[C@H](CO)[C@@H](O)[C@H](O)[C@H]4O)cccc31)c1cccc(OC3O[C@H](CO)[C@@H](O)[C@H](O)[C@H]3O)c1C2=O (stereo not given in full),.,.,.,15.8,25.6,.,9.7
N#Cc1ccc(S(=O)(=O)N2CCN(CN3C(=O)CC4(CCCC4)C3=O)CC2)cc1,.,.,.,.,/,/,/
Cc1ccc2nc(SCC(=O)Nc3cccc(S(=O)(=O)N(C)C)c3)[nH]c2c1,.,.,.,11.6,.,.,10.6
Cc1ccc(NC(=O)CN(C)CC(=O)Nc2ccccc2C#N)cc1,.,.,.,.,.,/,/
Cc1cccc(C(=O)N[C@H](C(=O)Nc2cc(S(=O)(=O)N3CCCCC3)ccc2C)C(C)C)c1,.,.,.,.,.,/,/
COc1cccc(NC(=O)C(NCC(C)(C)CN(C)C)c2ccccc2)c1 (stereo not given),.,.,.,.,.,/,/
COc1ccc(/C=C(\C#N)C(=O)OC2CCOC2=O)cc1 (stereo not given),.,.,.,.,.,/,/
Cc1ccccc1OCC(=O)Nc1ccc(C)c(S(=O)(=O)N2CCCCCC2)c1,.,.,.,8.7,.,26,13
O=C(CSc1ccccc1C(=O)O)NCc1ccco1,.,.,.,.,.,/,/
CCCCNC(=O)C[C@@H]1C[C@@]2(C(=O)OCC)CCC=C2N(Cc2ccccc2)C1=O,.,.,.,.,/,/,/
COc1cc(NCc2ccccc2)c2ncn(Cc3ccccc3)c2c1,.,.,.,12,.,.,.
Cc1cccc(OCC(=O)Nc2cccc(O)c2)c1,.,.,.,.,.,/,/
O=C(CSc1nccn(-c2ccc(F)c(Cl)c2)c1=O)NC1CCCC1,.,.,.,.,.,/,/
COc1cccc(NC2c3ccccc3C(=O)N2Cc2ccccc2Cl)c1 (stereo not given),.,.,.,11.7,.,.,10.8
Cc1ccc(NC(=O)Cn2nc([N+](=O)[O-])c(Br)c2C)cc1C,.,.,.,.,.,/,/
SMILES,FAS TE block,ADAM10 inh,aDG glyco act,ADAM17 inh,GRIN3A LBD mod,ADAM10 ctr,ADAM17 confirm
CCc1nc2c(OCCC3CCCCC3)cccn2c1N(C)C(=O)C1CC1,.,/,.,/,/,/,/
CCOc1ccc(N(CC(=O)NN=C2CCN(C)CC2)S(C)(=O)=O)cc1,.,.,.,8.7,.,.,.
Nc1[nH]c(C(=O)c2ccc(Br)cc2)c(-c2ccc(Cl)cc2[N+](=O)[O-])c1C(=O)NCCc1c[nH]c2ccccc12,/,.,/,9.3,/,.,14
C[C@@H](NC(=O)c1nc[nH]c1C(=O)N[C@@H](Cc1ccccc1)C(=O)OC(C)(C)C)c1ccccc1,.,.,.,10.0,.,32.8,14.1
CC(COc1cccc(F)c1)CN1CCC(C(O)(c2ccccc2)c2ccccc2)CC1 (stereo not given),/,.,/,9.8,/,.,.
CC(C)(C)OC(=O)NCc1ccc(CNC(=O)c2[nH]cnc2C(=O)N[C@@H](Cc2ccccc2)C(=O)OCc2ccccc2)cc1,.,.,.,12.0,.,33.8,19.9
ON=C(c1ccccc1)c1ccc2c3c(cccc13)CC2,.,.,.,12,/,20,9.0
CCOc1cc(N2CCOCC2)c(OCC)cc1NC(=O)C(C)(C)C,.,.,.,.,.,/,/
Cc1noc(C)c1S(=O)(=O)N(C)C[C@H]1Oc2c(NC(=O)C3CCCCC3)cccc2C(=O)N([C@H](C)CO)C[C@@H]1C,.,.,.,10,.,.,.
CSc1ccccc1NC(=O)Nc1cccc(Cl)c1,.,.,.,9.7,10,.,10
CCOC(=O)c1cc(OC(=O)c2ccccc2OC)n(-c2ccccc2)n1,.,.,.,11,.,.,12
COc1ccc(CCNS(=O)(=O)c2ccc(N3CCCC3=O)cc2)cc1,.,.,.,12,.,.,.
Cc1ccc(-n2c(C)cc(/C=C3/C(=N)N4C(c5ccccc5)=CSC4=NC3=O)c2C)cc1,.,.,.,.,.,/,/
CC(C)N=c1scc(-c2cccs2)n1/N=C/c1ccc(O)c(O)c1O,.,.,.,9.3,.,.,12
CC1CCCN(c2ccc(F)cc2N)C1 (stereo not given),.,.,.,.,.,/,/
CC(C)(C)c1ccc(CNc2nc(-c3ccccn3)nnc2-c2ccccc2)cc1,/,.,/,.,/,/,/
C/C(CC(=O)NC(C)(C)C)=N\NC(N)=S,.,.,.,.,.,/,/
COc1cccc(C(=O)NC(=S)Nc2ccccc2N2CCCC2)c1,.,.,.,.,.,/,/
O=C1C(Cc2ccccc2)NC(=S)N1c1ccccc1 (stereo not given),.,.,.,10.1,.,.,.

# Screening data (PubChem BioAssay)
